Screening results (PubChem BioAssay)
HEK cytotox: kills HEK 293 cells. 6.6% of 94,000 active. Potency, µM (top dose mostly 115 µM), without a hit: at the top dose activity change, negative = cytotoxicity, usual class: inhibitors. HEK 293 viability, ATP luminescence (CellTiter-Glo), 48-72 h; further: nearly all actives have a fitted effect of over 60% in size
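Cells seeded first (HEK 293, 250 cells/well), then compound added by pintool. Incubation ran 48 or 72 hr at 37 degree Celsius. CellTiter-Glo was added and luminescence imaged after 10 min at room temperature.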
3T3 cytotox: cytotoxic compounds in NIH 3T3 cells; NIH 3T3 viability, CellTiter-Glo ATP luminescence, 48-72 h; Potency, µM (titrated, usually from 96.7 µM), for the others: at the highest dose activity change, negative = cytotoxicity, actives largely listed as inhibitors; 4.3% of 94,000 active; AID 1345082; further: nearly all actives have a fitted effect of over 55% in size
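Cytotoxicity was measured by CellTiter-Glo ATP luminescence after 48 or 72 h compound exposure at 37 °C. Mouse NIH 3T3 fibroblasts were seeded at 400 cells/well and dosed by 23 nL pin transfer.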
hNpr1 antagonist: blocks ANP-stimulated signaling of human Npr1 receptor. P16066. Potency, µM (titrated, usually from 46.3 µM), for the others: top-dose activity change, negative = inhibition, hits mostly inhibitors. 1.6% of 76,000 active. HEK293 hNpr1 GloSensor cGMP, ANP-stimulated luminescence; calls by dose curve; further: nearly all actives have a fitted effect of over 60% in size
Target sequence (P16066 whole entry, looked up): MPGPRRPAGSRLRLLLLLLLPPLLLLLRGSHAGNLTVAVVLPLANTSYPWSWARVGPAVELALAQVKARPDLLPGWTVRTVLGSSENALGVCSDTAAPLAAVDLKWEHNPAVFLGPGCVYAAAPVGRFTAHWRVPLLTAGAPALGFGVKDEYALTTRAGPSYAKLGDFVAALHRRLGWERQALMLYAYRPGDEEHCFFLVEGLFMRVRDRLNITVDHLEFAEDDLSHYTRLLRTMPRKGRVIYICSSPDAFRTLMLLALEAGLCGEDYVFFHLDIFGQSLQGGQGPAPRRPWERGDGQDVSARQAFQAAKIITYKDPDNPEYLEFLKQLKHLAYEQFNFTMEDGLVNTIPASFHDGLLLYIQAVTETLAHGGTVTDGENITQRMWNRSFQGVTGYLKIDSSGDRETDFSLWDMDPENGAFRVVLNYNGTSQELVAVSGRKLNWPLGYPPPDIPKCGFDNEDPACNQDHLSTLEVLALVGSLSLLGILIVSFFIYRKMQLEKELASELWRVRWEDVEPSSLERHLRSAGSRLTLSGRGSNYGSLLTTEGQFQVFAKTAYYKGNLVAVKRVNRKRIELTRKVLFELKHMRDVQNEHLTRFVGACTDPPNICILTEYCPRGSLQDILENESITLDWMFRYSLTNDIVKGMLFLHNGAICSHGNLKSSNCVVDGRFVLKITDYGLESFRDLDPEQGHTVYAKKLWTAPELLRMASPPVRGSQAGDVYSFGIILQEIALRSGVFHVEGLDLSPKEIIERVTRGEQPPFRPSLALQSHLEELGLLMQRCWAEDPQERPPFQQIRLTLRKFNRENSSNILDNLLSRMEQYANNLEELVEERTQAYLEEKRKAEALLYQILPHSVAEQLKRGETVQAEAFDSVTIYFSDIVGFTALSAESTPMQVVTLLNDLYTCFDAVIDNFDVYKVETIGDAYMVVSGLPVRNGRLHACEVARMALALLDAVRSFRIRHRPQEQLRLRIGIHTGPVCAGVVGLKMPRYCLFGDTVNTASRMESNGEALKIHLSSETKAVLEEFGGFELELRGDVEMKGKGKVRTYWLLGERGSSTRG
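Compound pre-incubated 30 min at room temperature on GloSensor-loaded HEK293 cells stably carrying hNpr1 and the pGS-40F cGMP biosensor. Stimulation uses hNppA at 0.1 nM final; luminescence is taken at baseline and 20 min post-agonist.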
FLuc inh: inhibitors of firefly (Photinus pyralis) luciferase. Potency, µM (highest dose often 115 µM), usual class: inhibitors. 2.5% of 76,000 active. AID 1347043. P08659. purified P. pyralis luciferase, luminescence, biochemical; further: nearly all actives have a fitted effect of over 65% in size
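Biochemical qHTS: compound (6-point titration) added to 10uM D-luciferin plus 10uM ATP in Tris acetate pH 7.5 buffer with Mg, Tween-20 and BSA, then purified enzyme at 10nM; light output imaged.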
Starred values were filed as active, the others as inactive; [ ] = dose if it differs, or a comment. The list is not random: actives were taken first. Their share in the collection is about 11%. Unless noted, the call rests on the fitted dose curve; in most records, active means well fitted curve in the direction sought with a large enough effect; inconclusive means small, poorly fitted or top-dose-only effect, or another doubt; inactive means no such curve, though single readings can be large; an effect the other way counts as inactive or inconclusive. On the % scale 0 is the no-effect control and ±100 the full control effect; potency means the concentration at half of the fitted maximal effect.

What do the screens show for `O=C1NCN(Cc2ccc(Cl)cc2)C12CCN(Cc1ccc(C(F)(F)F)cc1)CC2`?
HEK cytotox: 40µM*; 3T3 cytotox: inconclusive; hNpr1 antagonist: -21%; FLuc inh: inactive

How did O=C(NC1CCCCCC1)c1nc2sccn2c1-c1ccc(C(F)(F)F)cc1 do in these assays?
HEK cytotox: 40µM*; 3T3 cytotox: 25µM*

How did Cc1ccc(-c2cc(N3CCCN(C(=O)c4cccc(N(C)C)c4)CC3)n[nH]2)cc1C do in these assays?
HEK cytotox: inconclusive; 3T3 cytotox: 40µM*; hNpr1 antagonist: inconclusive; FLuc inh: inconclusive

What do the screens show for `CN(C)c1ccc(C(=O)N[C@H]2CO[C@H]3[C@@H]2OC[C@@H]3n2cc(COc3ccccc3)nn2)cc1`?
HEK cytotox: inconclusive; 3T3 cytotox: -10%; hNpr1 antagonist: 1%; FLuc inh: inactive

Results for COc1ccc(-c2cc(C(=O)NC3CC3)c3c(C4CCCNC4)noc3n2)cc1 (centres undefined) ?
HEK cytotox: 32µM*; 3T3 cytotox: 32µM*

How did O=C(C1CCCO1)N1CCc2c(n(Cc3ccccc3)n(-c3ccccc3)c2=O)C1 (centres undefined) do in these assays?
HEK cytotox: -6%[172 µM]; 3T3 cytotox: 32µM*; hNpr1 antagonist: 2%[70.6 µM]; FLuc inh: inactive

How did CC(C)(C)c1cc(C[C@@H]2C[C@H](NS(=O)(=O)c3ccccc3)C2(C)C)no1 do in these assays?
HEK cytotox: 71µM*; 3T3 cytotox: inconclusive; hNpr1 antagonist: -1%[70.6 µM]; FLuc inh: inactive

How did COc1cccc(CN2CC3(CCN(C)C3)c3cc(C(=O)NC4CCCCC4)ccc32)c1 (centres undefined) do in these assays?
HEK cytotox: 56µM*; 3T3 cytotox: 25µM*; hNpr1 antagonist: -10%[70.6 µM]; FLuc inh: inactive

What do the screens show for `COc1cccc(-c2noc(Nc3cc(C)cc(C)c3)n2)c1OC`?
HEK cytotox: inconclusive; 3T3 cytotox: inconclusive; hNpr1 antagonist: -19%; FLuc inh: 20µM*

Results for COCCN1C(=O)CCC2(C(=O)NCc3ccc(Cl)cc3)CCCC=C12 (centres undefined) ?
HEK cytotox: inactive; 3T3 cytotox: -23%

Results for Cn1cc(CN[C@H]2[C@H](O)[C@H](O)C[C@@H]2c2cccnc2)c2ccccc21 ?
HEK cytotox: 100µM*; 3T3 cytotox: inconclusive; hNpr1 antagonist: 1%[70.6 µM]; FLuc inh: inactive

How did COc1cc(NC(=O)Cn2c(-c3ccccc3)nc(C)c(CCO)c2=O)cc(OC)c1 do in these assays?
HEK cytotox: inconclusive; 3T3 cytotox: inconclusive; hNpr1 antagonist: inconclusive; FLuc inh: inactive

Results for CC1=C[C@@H](CNS(=O)(=O)c2cccs2)[C@H](C(C)C)C[C@H]1CC(=O)NCCN1CCOCC1 ?
HEK cytotox: -22%; 3T3 cytotox: 25µM*; hNpr1 antagonist: 2%; FLuc inh: inactive

How did COCc1ccc2c(c1)c(OC(C)(C)C(=O)N1CCN(C)CC1)nn2CCC(C)C do in these assays?
HEK cytotox: inconclusive; 3T3 cytotox: -28%[138 µM]; hNpr1 antagonist: -1%[70.6 µM]; FLuc inh: inactive

How did CS(=O)(=O)N1CCCC1Cc1noc(-c2ccccc2)n1 (centres undefined) do in these assays?
HEK cytotox: inactive; 3T3 cytotox: -15%

What do the screens show for `COc1ccc(CNC(=O)CNC(=O)c2cccc(-c3ccsc3)c2)cc1`?
HEK cytotox: inconclusive; 3T3 cytotox: -29%

Results for Cc1cccc(-c2noc([C@@H]3C[C@@H](O)CN3C3CCOCC3)n2)c1 ?
HEK cytotox: inconclusive; 3T3 cytotox: -29%[174 µM]; hNpr1 antagonist: -6%[70.6 µM]; FLuc inh: 25µM*

Results for C#CCNC(=O)C1CCCN1c1nccc(Nc2ccc(C)cc2)n1 (centres undefined) ?
HEK cytotox: inconclusive; 3T3 cytotox: -24%[138 µM]

What do the screens show for `C[S+](=O)([O-])CCn1ncc2cc(OCC3CCN(Cc4ccccc4)CC3)ccc21`?
HEK cytotox: inconclusive; 3T3 cytotox: inconclusive; hNpr1 antagonist: 6%[70.6 µM]; FLuc inh: inactive

How did COC(=O)N1CCN(c2nccc(Nc3ccccc3F)n2)CC1 do in these assays?
HEK cytotox: 89µM*; 3T3 cytotox: inconclusive

How did COc1ccc(-c2cccc(C(=O)NC(C)C)c2)nn1 do in these assays?
HEK cytotox: -4%[172 µM]; 3T3 cytotox: -21%[138 µM]

What do the screens show for `O=C(c1nc(-c2ccccc2)c2ccccn12)N1CCOCC1`?
HEK cytotox: 89µM*; 3T3 cytotox: inconclusive; hNpr1 antagonist: -12%[70.6 µM]; FLuc inh: inactive

How did CCOC(=O)C1(Cc2cccc(C(F)(F)F)c2)CCN(Cc2cn(CC)nc2C)CC1 do in these assays?
HEK cytotox: 20µM*; 3T3 cytotox: inconclusive; hNpr1 antagonist: inconclusive; FLuc inh: inactive

Results for Cc1ccsc1C(=O)N1CCC(n2cc(-c3nc(C(C)C)no3)nn2)CC1 ?
HEK cytotox: inconclusive; 3T3 cytotox: -21%; hNpr1 antagonist: inconclusive; FLuc inh: inactive

What do the screens show for `COc1ccc(C(=O)N2CCCC3(CN[S+](=O)([O-])c4cccnc4N3)C2)cc1` (centres undefined)?
HEK cytotox: 1%; 3T3 cytotox: 1%

What do the screens show for `O=C1N(Cc2cccnc2)C(=O)C2(CCN(Cc3cc(F)ccc3F)CC2)N1CCc1ccccc1`?
HEK cytotox: 40µM*; 3T3 cytotox: inconclusive; hNpr1 antagonist: 2%; FLuc inh: inactive

What do the screens show for `COCCn1ccc2c(C3=CCOCC3)nc(-c3cccc4[nH]ncc34)cc21`?
HEK cytotox: inconclusive; 3T3 cytotox: inconclusive; hNpr1 antagonist: -11%[70.6 µM]; FLuc inh: inactive

Results for Cn1ncc2c(C(=O)NCCc3ccccn3)cc(-c3cccc(C(F)(F)F)c3)nc21 ?
HEK cytotox: 32µM*; 3T3 cytotox: inconclusive

How did CC1CCN(C(=O)c2ccccc2OCC2CCCN(Cc3cccnc3)C2)CC1 (centres undefined) do in these assays?
HEK cytotox: inconclusive; 3T3 cytotox: -7%; hNpr1 antagonist: -16%; FLuc inh: inactive

What do the screens show for `CCC1Oc2ccc(NC(=O)Cc3ccc(F)cc3)cc2CN(Cc2ccc(Cl)cc2)C1=O` (centres undefined)?
HEK cytotox: inconclusive; 3T3 cytotox: 10µM*; hNpr1 antagonist: -19%; FLuc inh: inactive

Results for Cc1noc(C)c1COc1ccc(C(=O)N[C@@H]2CN(C(=O)Nc3cccc(C(F)(F)F)c3)CCC[C@H]2O)cc1 ?
HEK cytotox: inconclusive; 3T3 cytotox: inconclusive; hNpr1 antagonist: -5%; FLuc inh: inactive

Results for CNc1nccc(N2CCC(CC(=O)NCCC(C)C)CC2)n1 ?
HEK cytotox: 32µM*; 3T3 cytotox: inconclusive; hNpr1 antagonist: 6%; FLuc inh: inactive
